# In ChEMBL document CHEMBL3988442, “University of Dundee, Small-Polar-MMV Screening Library” (2021):
# Values joined by “and” are separate entries in the source; they are usually repeats but may differ in a detail not shown here. Identical values can stand only once. About 290 (0.85%) of roughly 34,000 compounds showed an effect of 50% or more. Many of the other results were omitted from the sample, so strong results are more common in it than they were.
# System: Plasmodium falciparum
# Assay: Plasmodium falciparum sporozoite viability assay
# Type: functional, organism-based
# Set-up: scale not given: in the data most compounds retested in dose-response had high values
SMILES,Percent Effect [%],Percent Effect (10 mM as filed; unlikely as a test dose)
Cl.c1cc(OCc2ccc3c(c2)OCO3)ccc1CNC1CC1,–,33.09% and 60.95% and 82.86%
Cc1cccc(CN2CCn3c(COc4ncccn4)nnc3C2)n1,-3.893,–
CCC1=N[C@@]2(CC[C@@H]3CN(Cc4ccc(Cl)cc4)C[C@@H]32)C(=O)N1C.O=C(O)C(F)(F)F,-5.486,–
Cc1cncc(NC(=O)c2ccc(CN3CCCC(C(N)=O)C3)cc2)c1 (stereo not given),–,-5.227% and 10.36%
CC(C)(C)n1ncc2c1CCCC2NCc1cccc(C(N)=O)c1 (stereo not given),–,-6.583% and -14.2%
COc1c(C2CCCN2Cc2noc(C(C)C)n2)c(C)nn1C (stereo not given),4.307,–
CN1CC(=O)N(c2cccc(F)c2)CC12CCN(CC1CC1)C2.O=C(O)C(F)(F)F.O=C(O)C(F)(F)F (stereo not given),-25.37,–
Cc1noc(C)c1C(=O)NCc1cccnc1N(C)C,5.354,–
COCC(=O)N1CCOC(c2cccc(-c3cncnc3)n2)C1 (stereo not given),0.9327,–
CCC(=O)NC1CCCN(C(=O)Nc2cc(-c3ccccc3)on2)C1 (stereo not given),–,86.86% and 95.97%
Cc1ccc(CNC2CCCN(Cc3noc(C4CC4)n3)C2)s1 (stereo not given),14.12,–
c1ccc(-c2nc(CN3CCOC(Cn4cncn4)C3)cs2)cc1 (stereo not given),–,57.17% and 32.5% and 36.71%
c1ccc(Cc2noc(CN3CCc4c(ncn4C4CC4)C3)n2)cc1,–,-14.98% and -2.391% and 8.348%
CNC(=O)CCNC(=O)CCc1c(C)nc2cc(O)nn2c1C,8.263,–
Cc1ccc(Sc2ccc(N3CCCC(C(=O)O)C3)nn2)cc1 (stereo not given),–,24.7% and 21.38%
O=C(CCCc1ccccn1)N1CCCC(n2cccn2)C1 (stereo not given),0.2979,–
COc1cccc(-n2nnc(C(=O)N3CCN(C(C)=O)CC3)c2C)c1,6.024,–
CCC(O)CN1CCN(C(=O)c2sccc2OC)CC1 (stereo not given),5.511,–
c1cc(-c2nc(CN3CCc4c(ncn4C4CC4)C3)cs2)cs1,–,57.35% and 45.82% and 61.3%
Cn1c(C2CC2)nc2c1CCN(Cc1nc3ccccc3s1)C2,–,48.9% and 53.74%
CO[C@H]1C[C@@H](O)C12CCN(C(=O)CCCOc1ccccc1)CC2,–,88.4% and 94.39%
O=C1CN(c2ccc(CNC(=O)NCc3ccoc3)cc2)CCN1,13.47,–
Cc1ccnc(NC(=O)c2ccc(-n3ncc(C#N)c3N)cc2)c1,11.53,–
Cc1cc(N2CCC3(CCCN(CCO)C3=O)C2)nc2cc(Cl)ccc12 (stereo not given),-0.3581,–
CC(NC(=O)CCCc1nc(C(C)(C)C)no1)c1ccccn1 (stereo not given),4.866,–

SMILES,Percent Effect [%],Percent Effect (10 mM as filed; unlikely as a test dose)
Fc1cccc(-c2nc(CN3CCCC3Cn3cccn3)co2)c1 (stereo not given),3.787,–
COCCn1cc(CC(=O)Nc2nc3c(s2)CCC3)c2ccccc21,–,1.19% and -4.41% and -3.323%
CNCC(=O)N1CCCC(c2ccnc(Nc3cnccn3)n2)C1 (stereo not given),-8.636,–
Cc1cn2c(n1)CCC(NC(=O)c1cc[nH]n1)C2 (stereo not given),2.695,–
CCOCc1ncn2c1CN(C(=O)Nc1ccccc1CC)CC2,3.671,–
Cl.Cn1ncc2c1CCCC2NCc1cccc(F)c1 (stereo not given),-6.761,–
Cc1cccc(NC(=O)c2cncc(C3CCNCC3)n2)n1,3.261,–
CNC(=O)CCC(=O)N1CCOC(c2ccc3cc(OC)ccc3c2)C1 (stereo not given),–,98.94% and 98.67% and 101%
c1ccc2sc(CN3CCCC3c3noc(C4CC4)n3)nc2c1 (stereo not given),–,57.55% and 55.22% and 51.03%
CCn1cc(NC(=O)NCC(c2cccc(OC)c2)N(C)C)cn1 (stereo not given),–,18.25% and 14.26% and 26.58%
O=C1CCCN1CC1CCCCN1C(=O)Nc1cccnc1 (stereo not given),7.898,–
Cc1cc(OCCC(=O)NCc2ccc(F)cc2)nnc1C,1.961,–
CN1CCC(CCc2ccnc(Nc3cnccn3)c2)CC1,-4.215,–
Cc1cc(CC2COCCN(CCc3ccccc3)C2)ncn1 (stereo not given),5.745,–
COc1cc(CNCc2ccnc(N3CCCCC3)c2)cc(OC)c1,3.028,–
Cc1nccc(N2CCCC(C)(C(=O)NC3CCCC3)C2)n1 (stereo not given),2.213,–
CN1CCN(Cc2ccc(-c3ccc(C(N)=O)cc3)nc2)CC1,–,-29.68% and -21.28%
OC(COCc1ccccc1)CN1CCC(c2ccn[nH]2)CC1 (stereo not given),8.709,–
COc1cccc(Nc2nc(N3CCCC3)nc3c2CNCC3)c1.Cl,4.348,–
COCCNC(=O)Nc1cc2c(cc1SC)OCCO2,–,98.06% and 101.8% and 101.9%
Cc1csc(NC(=O)c2cnc(C3CCCN(C)C3)cn2)n1 (stereo not given),–,50.33% and 85.32% and 71.26%
Cc1ccc(S(=O)(=O)N2CCN(Cc3ccncc3)CC2)c(Cl)c1,-1.432,–
COc1c(CNCc2ccc3c(c2)OCCO3)c(C(C)C)nn1C,14.99,–
Cc1cccc(-n2c(C)cc(C(=O)N3CCn4c(C)nnc4C3)c2C)c1,–,50.81% and 47.19% and 51.44%
CNc1cncc(C2CCCN2S(=O)(=O)c2ccccc2F)n1 (stereo not given),7.397,–

SMILES,Percent Effect [%],Percent Effect (10 mM as filed; unlikely as a test dose)
COc1ccc(-c2cc(C3CCCNC3)ccn2)cc1.Cl (stereo not given),3.809,–
CSc1cc2c(cc1NC(=O)NCCn1ccnc1)OCCO2,–,101.5% and 100.4% and 104.7%
c1ccc(-c2noc(CN3CCc4c(ncn4C4CC4)C3)n2)nc1,–,42.55% and 46.63%
Cc1cc(CN2CCN(C(=O)CCCc3nc(C(C)C)no3)CC2)on1,13.41,–
Cc1ccc(CN2CC[C@@H]3[C@@H](CO[C@H]3CN3CCN(C)CC3)C2)s1.O=C(O)C(F)(F)F.O=C(O)C(F)(F)F.O=C(O)C(F)(F)F,10.79,–
CC(=O)N1CCCC(C(=O)c2cnn(-c3ccc(F)cc3)c2N)C1 (stereo not given),–,27.98% and 70.48% and 45.02%
O=C(O)C(F)(F)F.O=c1ccc2c(n1CC1CC1)CCC(NCc1cccs1)C2 (stereo not given),4.557,–
c1cc(-c2noc([C@@H]3Cc4nc[nH]c4CN3)n2)ccn1,–,-0.1591% and 11.18%
CCOC(=O)C1CCN(C(=O)c2cnn(-c3ccc(C)cc3)c2N)CC1,-31.22,–
COc1ccc(NC(=O)c2ccc(CN3CC[C@H](O)C3)cc2)c(OC)n1,–,-15.85% and -8.926%
Cc1nc(C)c(CNC(=O)N2CCc3ccccc3C2CO)s1 (stereo not given),-12.91,–
CC1CN(CC(=O)Nc2nccs2)CCN1Cc1nccn1C (stereo not given),-1.162,–
CN1C(=O)[C@H]2CC[C@@H]1CN(Cc1cccc(OCc3ccccn3)c1)C2,–,-14.17% and -8.272%
OCC1CCCN1c1cc(NCc2ccsc2)ncn1 (stereo not given),11.95,–
NC(=O)Cn1c(CO)cnc1SCC(=O)NCc1ccccc1Cl,–,-15.15% and -22%
Cc1ccc(OCc2occc2C(=O)N2CCOC(C(=O)O)C2)cc1 (stereo not given),16.87,–
COCCN(Cc1cccc(C#N)c1)Cc1nc(C)no1,–,48.82% and 52.01%
Cn1cnc2c1CCN(Cc1csc(-c3ccsc3)n1)C2,–,58.75% and 42.56% and 36.07%
Cc1noc(C)c1CC(=O)N[C@@H]1CC[C@@H](Oc2ccccc2)[C@@H]1O,3.978,–
CCOc1cc(C)nc(N2CCN(C(=O)CN(C)C3CC3)CC2)n1,8.163,–
CC(C(=O)NCc1ccnc(N2CCOCC2)c1)n1cccn1 (stereo not given),3.476,–
CN(C)c1cc(N2CCN(c3ccccn3)CC2)ncn1,-18.98,–
O=C(O)C(F)(F)F.O=C1COC2(CCN(Cc3ccoc3)CC2)CN1c1ccsc1,-2.422,–
CC(c1ccccn1)N(C)Cc1cc2cc3c(cc2[nH]c1=O)OCO3 (stereo not given),–,18.92% and 31.37% and 23.56%
Cc1noc(NC(=O)c2ccc(OC(F)(F)F)cc2)n1,-13.94,–

SMILES,Percent Effect [%],Percent Effect (10 mM as filed; unlikely as a test dose)
CCc1cc(O)nc(C2CCCN2C(=O)c2cc(CC)on2)n1 (stereo not given),0.3331,–
CC(=O)N[C@H]1CCO[C@@H](c2cccc(NC(=O)c3cccc(F)c3)c2)C1,–,55.02% and 42.93% and 54.57%
CN(Cc1nnc(-c2ccco2)o1)Cc1nc2c(s1)CCCC2,–,-11.23% and -0.3712% and 0.4353%
Cc1noc(C2CCN(C(=O)c3ccc(N(C)C)nc3)CC2)n1,4.187,–
Cc1nc(CN(C)Cc2cc3c(cc2OC(F)F)OCO3)cs1,–,-8.742% and -16.17%
O=C(NCC1CCCO1)c1nc2c(s1)CCCN2C(=O)C1CC1 (stereo not given),-5.565,–
CCc1[nH]ncc1C(=O)N1CCCC(n2cncn2)C1 (stereo not given),-4.375,–
Cc1cccc(-c2noc(CN3CC(n4cc(C)cn4)C3)n2)c1,-1.145,–
CNc1nc(N2C[C@H](NC(=O)CCOC)[C@@H](C3CC3)C2)nc2c1CCC2,–,-17.73% and -19.53%
CN1CCCC1CCn1ccnc1-c1nc(-c2ccccc2)no1 (stereo not given),–,77.95% and 70.89%
Cl.Cl.NCC(=O)N1CCCC(c2ccnc(Nc3cnccn3)n2)C1 (stereo not given),10.19,–
C[C@H]1C(=O)NC[C@H]2CN(Cc3cccc(F)c3)C[C@H]21.O=C(O)C(F)(F)F,-1.083,–
Cc1cccc2sc(NC(=O)CN3CCC(C)CC3)nc12,–,5.902% and -3.165%
Cc1[nH]/c(=N\C(=O)c2csc(NC3CC3)n2)sc1C,–,50.71% and 20.82% and 44.18%
CN(C)C(=O)c1cnc(-c2ccc3c(c2)OCO3)s1,–,-22.33% and -36.75%
Cc1cccc(CN2CCCn3c(nnc3CN3CCCC3=O)C2)n1.O=C(O)C(F)(F)F,-1.313,–
CC(C(=O)N1CCOCC1)n1nc(-c2cccs2)cc(N)c1=O (stereo not given),-6.596,–
Cc1cc(-c2cnc(N3CCNC(=O)C3)nc2-c2sccc2C)on1,7.472,–
O=C(c1[nH]nc(C2CC2)c1Cl)N1CCCC1,–,-32.9% and -32.97%
O=C(Nc1cc(C2CCOCC2)[nH]n1)c1cc[nH]n1,-6.094,–
CN(C)C(=O)c1cccnc1SCc1ccccc1Cl,-19.98,–
Nc1cccc(C2CN(C(=O)CN3CCOCC3)CCO2)n1 (stereo not given),3.517,–
COc1cccc(-c2noc(C3CCN(CC4CCCCC4)C3)n2)c1.Cl (stereo not given),–,-10.94% and -15.38% and -3.133%
CCC1CCCCN1C(=O)c1ccnc(N(C)C)c1 (stereo not given),0.6463,–
Cc1ccc(CNC2CCCc3c2cnn3C)s1.Cl (stereo not given),–,-10.87% and -25.98% and -25.69%
